Screening data from PubChem.
LASV entry inh = blocks Lassa virus binding to or entry into cells. Lassa virus pseudotype entry inhibition, cell reporter. Potency, µM (top dose mostly 37.9 µM), for the others: at the top dose activity change, negative = inhibition, most hits filed as inhibitors. actives 1.2% (n = 300,000); calls by dose curve; tested in HEK293 cells; further: potency means the concentration at half of the fitted maximal effect; on the % scale 0 is the no-effect control and ±100 the full control effect; nearly all actives have a fitted effect of over 50% in size
MARV entry inh = inhibitors of Marburg virus binding or cell entry; Marburg virus pseudotyped entry inhibition, cell reporter; Potency, µM (series often up to 37.8 µM), inactives show at the highest dose activity change, negative = inhibition, usual class: inhibitors; actives 1.8% (n = 300,000); calls by dose curve; tested in HEK293 cells; further: potency means the concentration at half of the fitted maximal effect; on the % scale 0 is the no-effect control and ±100 the full control effect
Cycloheximide cs = affects cycloheximide protein synthesis inhibition readout, counter-screen; cell reporter, cycloheximide protein synthesis inhibition counterscreen; max response, %; actives 12% (n = 300,000); AID 2314; in the data active means max response mostly above about 13%, no sharp cut-off; inactive means mostly below about 14%; further: read at 38.3 µM for the half of the compounds with a filed dose; 0% is about no effect
Shiga inhibitor = inhibitors of Shiga toxin in Vero cells | AID 2315 | actives 9.2% (n = 290,000) | Vero cells, Shiga toxin protein synthesis inhibition reporter | inhibition, % at 38.7 µM; in the data active means inhibition mostly above about 28%, no sharp cut-off; inactive means mostly below about 43%; further: 0% is about no effect
An asterisk follows results filed as active; ? = inconclusive; nt = not tested or not shown; ! = not active in a repeat; [ ] = dose if it differs, or a comment. Most compounds without a hit are left out; they make up all but 12% or so of the library.

SMILES | LASV entry inh | MARV entry inh | Cycloheximide cs | Shiga inhibitor
COc1ccc(OC)c(S(=O)(=O)N2Cc3ccccc3CC2C(=O)Nc2nccs2)c1 (stereo not drawn) | -12% | ? | 64* | 107*
CCc1ccc(OCC(=O)N/N=C(\C)c2ccc(O)cc2O)cc1 | ? | ? | -2 | -10
C/C(=N\S(=O)(=O)c1ccc(C)cc1)NC(=S)Nc1ccc(C)cc1 | nt | nt | 40* | 118*
COC(=O)c1ccc(/C=C/C(=O)O)cc1 | nt | nt | -1 | -1
Cc1sc2nc3ccc(N4CCCCC4)nn3c(=O)c2c1C | -9% | ? | 30* | 68*
CC(C)(C)c1ccc(Cn2nnc3c(=O)[nH]c(C4CCN(C(=O)Cc5cccs5)CC4)nc32)cc1 | ? | 8.2µM* | -4 | -17
c1ccc(-c2noc(COc3ccc4c(c3)OCO4)n2)cc1 | -1% | -13% | 26* | 55*
CCCN(CC(=O)Nc1ccccc1C)CC(=O)Nc1ccc(Br)cc1F | nt | nt | -1 | -2
Cc1ccc(C(=O)Nc2cccc(C(=O)N/N=C/c3ccc(O)cc3)c2)cc1 | ? | ? | 28* | 34
Cc1ccc(C(=O)c2cncc(Br)c2)cc1 | 9% | 7% | 22* | 41
Cc1ccn2cc(CC(=O)O)nc2c1 | 1%[46.1 µM] | -8%[46.1 µM] | -3 | -1
CC(C)(C)c1csc(N/N=C/c2cccnc2)n1 | ? | ? | 37* | 127*
COc1ccccc1CNC(=O)c1ccc(-c2nc(CN3CCc4ccccc43)c(C)o2)cc1 | -19%[46.1 µM] | nt | nt | nt
CC(=O)Nc1ccc(N/C=C/C(=O)c2ccc(Cl)cc2)cc1 | 1% | 18% | 12 | 27
O=C(NNC(=S)Nc1ccccc1Cl)c1ccccc1 | -30% | -13% | 43* | 78*
Cc1c(O)ccc(-c2n[nH]c(C(=O)O)c2-c2nc3ccccc3s2)c1O | 0% | 6%[46.1 µM] | 23* | 59*
c1coc(-c2nn3c(-c4ccco4)nnc3s2)c1 | 8% | 2% | 10* | 12
CC1CC(CCC(=O)NC(=S)Nc2ccc(Cl)cn2)C(=O)O1 (stereo not drawn) | -3% | 3%[46.1 µM] | 14 | 3
COc1cc(SC#N)ccc1N=Cc1c(C)[nH]n(-c2ccc(C)c(C)c2)c1=O | 11µM* | ? | 0 | -8
C/C(=N\Nc1nc(N2CCOCC2)nc(N2CCOCC2)n1)c1cccc([N+](=O)[O-])c1 | 1% | -22%[46.1 µM] | -2 | -2
C=CCN(C(=O)CC(NC(C)=O)c1ccccc1)c1nc(-c2ccc(S(C)(=O)=O)cc2)cs1 (stereo not drawn) | ? | -15%[46.1 µM] | 31* | 79*
Cc1ccc(C(=O)N2CCCCC2C(=O)O)cc1S(=O)(=O)N1CCCCC1 (stereo not drawn) | ? | 8% | nt | nt
CCOC(=O)N1CCN(C(=O)c2ccccc2NC(=O)c2ccc(F)cc2)CC1 | 11% | -10% | -1 | 5
CN(c1ccccc1)c1ccc(/C=N/N2CCOCC2)cc1 | ? | ? | 84* | 61*
CCOc1ccc(/C=N/Nc2nc(C)cs2)c(O)c1 | nt | nt | 49* | 58*
SMILES | LASV entry inh | MARV entry inh | Cycloheximide cs | Shiga inhibitor
CN(C)c1ccc(N=Nc2ccccc2C(=O)OCC(=O)N(C)c2ccccc2)cc1 | ? | ? | 34* | 64
CCOC(=O)c1c(C)[nH]c2cc(Br)c(OC)cc12 | 2% | -25% | 18* | 1
O=C(CN1CCN(Cc2ccccc2Cl)C1=O)NCc1ccccn1 | nt | nt | -3 | -13
CNS(=O)(=O)c1cc(C(=O)NCc2ccco2)ccc1Cl | 7% | 8% | -2 | -3
COc1ccccc1-c1cc(C(F)(F)F)nc(S(=O)(=O)CCCC(=O)N2CCOCC2)n1 | 13µM* | 11µM*! | -4 | -24
Cc1ccc2nc(-c3ccc(Cl)c(NC(=O)c4cccnc4)c3)oc2c1 | 3%[46.1 µM] | 22%[46.1 µM] | nt | nt
CN(c1ccc(C(=O)NCCCn2ccnc2)cc1)S(C)(=O)=O | nt | nt | -1 | -3
COc1ccc(CCNC(=O)C(=O)NCC(c2cccnc2)N2CCN(c3ccccc3)CC2)cc1 (stereo not drawn) | 11%[46.1 µM] | nt | nt | nt
COC1=C(C(=O)c2ccccc2)C(=O)[C@@]2(CC=C(C)C)CC(C#N)C[C@@]1(CC=C(C)C)C2=O (stereo partly drawn) | -36%[14.3 µM] | -16%[14.2 µM] | nt | nt
CNC(=O)/C(C#N)=C/c1ccc(-c2ccccc2[N+](=O)[O-])o1 | -25%[46.1 µM] | ? | 36* | 35
CC(=O)N1C=Cc2c(c(C)c3c([nH]c4ccccc43)c2C)C1 | nt | nt | 17* | 25
CC(C)=CC(=O)Nc1ccc(Br)cc1 | 9% | -25% | 58* | 74*
O=C(Cc1ccccc1)NCC(=O)OCC(=O)c1ccccc1Cl | 0% | 9%[46.1 µM] | -1 | -7
CC(=O)OC1c2ccccc2C(=O)N1Cc1ccccc1Cl (stereo not drawn) | nt | nt | -4 | -4
CCOc1ccc(N2C(=O)C3C4C=CC([C@H]5CC45)[C@@H]3C2=O)cc1 (stereo partly drawn) | nt | nt | 2 | 29
O=C(c1cccs1)N(CCN1CCCCC1)CC1CCCN(C2CCCC2)C1 (stereo not drawn) | nt | nt | 36* | 53*
COc1ccc2c(c1)CCc1c(C(=O)N3CCCc4ccccc43)noc1-2 | -2% | ? | 27* | 36
Cc1nc2cc(NC(=O)c3ccc(Cl)cc3)ccc2n1C | nt | nt | 26* | nt
O=C(NC(=S)Nc1ccc2c(c1)OCCO2)c1ccccc1F | ? | ? | 41* | 145*
O=C(Nc1ccc(Br)cc1)c1cc2ccccn2n1 | nt | nt | 44* | 64*
Cc1c(-c2nc(-c3ccc4c(c3)OCO4)no2)nnn1-c1cccc(C(F)(F)F)c1 | -13%[46.1 µM] | nt | nt | nt
Cn1/c(=N/N=C/c2ccc(N3CCOCC3)cc2)sc2ccccc21 | 16%[46.1 µM] | 8%[46.1 µM] | 37* | 71*
Cc1ccc(NC(=O)OCc2cccs2)cc1 | nt | nt | 22* | 81*
Cc1ccn(CC(=O)NC2CC(C)(C)Cc3c2cnn3-c2ccc(F)cc2)n1 (stereo not drawn) | -1% | 19% | -4 | -19
CCN(C(=O)c1cc2c(=O)n3ccccc3nc2s1)C1CCCCC1 | 9% | ? | 18 | 44*
CC(=O)Nc1ccc2ccccc2c1 | 12% | 4% | 29* | 43
O=C(O)Cn1nc(-c2ccccc2)cc1-c1ccccc1 | ? | 13% | 12 | 9
CCN1C(=O)[C@H]2[C@@H](c3ccc(C)cc3)N3C(=O)N(c4ccc(C(F)(F)F)cc4)C(=O)[C@@]3(Cc3ccccc3)[C@H]2C1=O | nt | nt | 3 | 15
Cc1cccc(NS(=O)(=O)c2ccc3c(c2)oc(=O)n3C)c1C | -5%[46.1 µM] | 8%[46.1 µM] | -3 | 4
COc1ccccc1NC(=O)Nc1nc(CC(=O)NCc2ccccn2)cs1 | -16% | -6% | nt | nt
